Reference: PubChem BioAssay
Several values for one entry are separate records, joined by “and”; a condition that tells them apart may be missing. Identical values can stand only once. Activity calls are given as the source filed them.

Columns and labels:
[1] = E. coli DRC41 culture turbidity changes, primary screen, E. coli filamentation inducer project, strain DRC41, OD650, 48 h (AID 1152);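 note: E. coli MC1000 strain DRC41 lacking acrAB efflux pump and sulA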; settings: E. coli DRC41 (acrAB sulA), higher = more signal, called active from +8 up or from −8 down
[2] = small-molecule binders of probe aLefty1, primary screen, biochemical, small-molecule microarray, 635/667 nm fluorescence (AID 1153); settings: higher = more signal;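 note: score merges spot fluorescence with signal-to-noise ratio from the scanned slide images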
[3] = PSAC antagonists in infected red cells, primary screen, cell-based, P. falciparum Indochina, OD700, 1 h (AID 1154); settings: P. falciparum Indochina infected RBC osmotic lysis, higher = more signal, called active from +8 up or from −8 down
[4] = PSAC antagonists in infected red cells, primary screen, cell-based, P. falciparum Indochina, OD700, 2 h (AID 1155);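 note: lysis reports solute entry through the parasite surface anion channel PSAC; channel blockers reduce lysis of infected cells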; settings: P. falciparum Indochina infected erythrocytes, osmotic lysis OD700; higher = more signal, called active from +8 up or from −8 down
[5] = osmotic lysis modulators in infected erythrocytes, primary screen, PSAC antagonist project, cell-based, P. falciparum Indochina, OD700, 3 h (AID 1156); settings: higher = more signal, called active from +8 up or from −8 down
[6] = PSAC antagonists in infected red cells, primary screen, cell-based, P. falciparum Indochina, OD700, 18 h (AID 1157); settings: P. falciparum Indochina infected erythrocytes, osmotic lysis OD700, 18 h; higher = more signal, called active from +8 up or from −8 down
[7] = modulators of S6 phosphorylation in cells, primary screen, cell-based, A549, cytoblot, luminescence, serum-stimulated (AID 1158); settings: A549 phospho-S6 cytoblot, 5 h, higher = more signal;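 note: serum-stimulated A549 lung adenocarcinoma cells; signal is phosphorylated S6 detected by cytoblot immunostaining with HRP secondary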
[8] = biological target: NADPH oxidase 2 (Homo sapiens) (UniProt P04839); assay: NOX2-dependent H2O2 signal modulators, primary screen, NOX inhibitor project, cell-based, HEK293-NOX2, PMA-stimulated, Amplex Red fluorescence (AID 1159); settings: 45 min, higher = more signal, called active from +8 up or from −8 down; note: test concentration not given here
[9] = biological target: NADPH oxidase 4 (Homo sapiens) (UniProt Q9NPH5); assay: NOX4-dependent H2O2 signal modulators, primary screen, NOX inhibitor project, cell-based, HEK293-NOX4, tetracycline-induced, Amplex Red fluorescence (AID 1160); settings: 45 min, higher = more signal, called active from +8 up or from −8 down
[10] = biological target: NADPH oxidase 5 (Homo sapiens) (UniProt Q96PH1); assay: NOX5-dependent H2O2 signal modulators, primary screen, NOX inhibitor project, cell-based, HEK293-NOX5, Amplex Red fluorescence (AID 1161); settings: HEK293-NOX5, ionomycin, 45 min, higher = more signal
[11] = A549 cell viability effects, profiling panel, calcein-AM fluorescence, 48 h, basal (AID 1162); settings: higher = more signal; note: test concentration not given here
[12] = adipocyte viability effects, profiling panel, cell-based, 3T3-L1 adipocytes, calcein-AM fluorescence, 48 h, basal (AID 1163); settings: 3T3-L1 adipocytes viability, higher = more signal; note: test concentration not given here
[13] = HepG2 cell viability effects, profiling panel, calcein-AM fluorescence, 48 h, basal (AID 1164); settings: higher = more signal; note: test concentration not given here
[14] = MM1S cell viability effects, profiling panel, calcein-AM fluorescence, 48 h, basal (AID 1165); settings: higher = more signal;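 note: viability of MM1S multiple myeloma cells under basal unstimulated conditions; test concentration not given here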
[15] = basal RPMI8226 viability, no added stimulus, profiling panel, cell-based, calcein-AM fluorescence, 48 h, PK04 Diversity Set (AID 1166); settings: RPMI8226 myeloma viability, higher = more signal;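 note: cells grown under basal conditions without added stimulus; test concentration not given here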
[16] = basal HepG2 mitochondrial membrane potential changes, profiling panel, cell-based, JC-1 fluorescence, 24 h, 100 nL compound (AID 1167); settings: higher = more signal; note: test concentration not given here
[17] = basal 3T3-L1 adipocyte mitochondrial potential changes, profiling panel, cell-based, JC-1 fluorescence, 3T3-L1 adipocytes, 24 h, 100 nL compound (AID 1168); settings: JC-1 mitochondrial fluorescence, higher = more signal, called active from +8 up or from −8 down; note: test concentration not given here
[18] = basal RPMI8226 mitochondrial membrane potential changes, profiling panel, cell-based, JC-1 fluorescence, 24 h, 100 nL compound (AID 1169); settings: RPMI8226 myeloma, JC-1 mitochondrial potential fluorescence, higher = more signal; note: test concentration not given here
[19] = basal MM1S mitochondrial membrane potential changes, profiling panel, cell-based, JC-1 fluorescence, 24 h, 100 nL compound (AID 1170); settings: higher = more signal; note: test concentration not given here
[20] = A549 lung cancer cell viability effects, profiling panel, resazurin fluorescence, 24 h, PK04 Diversity Set (AID 1171); settings: higher = more signal, called active from +8 up or from −8 down; note: test concentration not given here

NADPH oxidase 2 (Homo sapiens), sequence (P04839 whole entry, looked up): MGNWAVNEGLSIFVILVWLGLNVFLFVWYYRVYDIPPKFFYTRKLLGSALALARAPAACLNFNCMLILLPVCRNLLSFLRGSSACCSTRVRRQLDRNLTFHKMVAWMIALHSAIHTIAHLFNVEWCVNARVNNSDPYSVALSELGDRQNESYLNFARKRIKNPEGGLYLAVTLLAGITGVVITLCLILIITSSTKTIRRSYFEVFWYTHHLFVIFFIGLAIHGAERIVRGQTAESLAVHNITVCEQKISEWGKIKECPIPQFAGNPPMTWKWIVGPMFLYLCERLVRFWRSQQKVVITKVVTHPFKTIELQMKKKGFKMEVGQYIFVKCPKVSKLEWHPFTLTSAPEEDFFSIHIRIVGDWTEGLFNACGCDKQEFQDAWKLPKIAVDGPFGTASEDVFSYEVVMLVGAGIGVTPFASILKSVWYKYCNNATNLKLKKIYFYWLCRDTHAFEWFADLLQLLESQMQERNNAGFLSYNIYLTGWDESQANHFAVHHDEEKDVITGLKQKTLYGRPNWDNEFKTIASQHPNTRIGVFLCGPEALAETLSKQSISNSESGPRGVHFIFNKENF
NADPH oxidase 5 (Homo sapiens), sequence (Q96PH1 whole entry, looked up): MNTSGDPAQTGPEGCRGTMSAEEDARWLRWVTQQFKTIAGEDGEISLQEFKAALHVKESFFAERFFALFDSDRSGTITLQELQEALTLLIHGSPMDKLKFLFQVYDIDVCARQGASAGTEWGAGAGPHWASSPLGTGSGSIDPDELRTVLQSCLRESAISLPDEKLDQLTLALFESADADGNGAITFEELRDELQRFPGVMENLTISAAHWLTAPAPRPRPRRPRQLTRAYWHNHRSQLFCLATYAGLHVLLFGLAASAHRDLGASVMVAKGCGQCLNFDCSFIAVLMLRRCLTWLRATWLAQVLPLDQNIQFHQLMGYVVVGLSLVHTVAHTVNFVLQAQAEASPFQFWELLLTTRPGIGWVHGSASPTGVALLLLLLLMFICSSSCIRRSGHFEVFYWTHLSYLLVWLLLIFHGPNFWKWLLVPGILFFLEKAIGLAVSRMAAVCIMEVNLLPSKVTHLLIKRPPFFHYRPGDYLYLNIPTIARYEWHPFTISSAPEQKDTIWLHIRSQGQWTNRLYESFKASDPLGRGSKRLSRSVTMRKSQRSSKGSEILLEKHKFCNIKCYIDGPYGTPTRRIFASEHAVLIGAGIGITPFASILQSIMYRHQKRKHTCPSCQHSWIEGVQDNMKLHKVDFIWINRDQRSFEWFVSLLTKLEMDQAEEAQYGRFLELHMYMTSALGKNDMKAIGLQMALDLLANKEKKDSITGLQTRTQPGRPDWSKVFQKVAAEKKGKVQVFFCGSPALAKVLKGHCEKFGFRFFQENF
NADPH oxidase 4 (Homo sapiens), sequence (Q9NPH5 whole entry, looked up): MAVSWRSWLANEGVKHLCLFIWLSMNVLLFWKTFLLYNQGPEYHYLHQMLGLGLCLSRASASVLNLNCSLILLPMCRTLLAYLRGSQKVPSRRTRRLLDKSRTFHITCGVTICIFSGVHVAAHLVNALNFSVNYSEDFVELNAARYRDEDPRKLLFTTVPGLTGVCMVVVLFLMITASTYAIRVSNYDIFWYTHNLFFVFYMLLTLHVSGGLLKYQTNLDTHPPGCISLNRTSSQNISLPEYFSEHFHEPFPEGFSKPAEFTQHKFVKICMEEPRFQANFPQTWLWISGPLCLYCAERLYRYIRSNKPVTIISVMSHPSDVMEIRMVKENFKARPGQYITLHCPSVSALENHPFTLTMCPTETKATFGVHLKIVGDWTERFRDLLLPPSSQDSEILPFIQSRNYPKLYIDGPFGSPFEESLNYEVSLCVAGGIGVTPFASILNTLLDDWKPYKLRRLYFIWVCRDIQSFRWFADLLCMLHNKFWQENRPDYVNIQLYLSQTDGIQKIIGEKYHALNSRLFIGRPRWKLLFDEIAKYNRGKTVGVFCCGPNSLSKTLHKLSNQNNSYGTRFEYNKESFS

With `C=CCN1C(=O)[C@]2(O[C@H](CCn3cc(CCO)nn3)[C@@H]([Si](C)(C)c3ccc(OC)cc3)[C@@H]2C)c2cc(N3C(=O)c4cccc5cccc3c45)ccc21` the z-score [1] was 0.833 (inactive) and -0.342 (inactive), the composite z-score [2] was -0.0536 and 0.188 and the z-score [3] was 24.1 (active). The z-score [4] was 9.07 (active) and 8.54 (active), the z-score [5] was -0.152 (inactive) and -1.17 (inactive) and the z-score [6] was 2.04 (inactive) and 1.7 (inactive). For the same compound, the z-score [7] was 1.04 and 0.347, the z-score [8] was 0.823 (inactive) and 1.03 (inactive) and the z-score [9] was 0.265 (inactive) and 0.624 (inactive). For the same compound, the z-score [10] was -0.371 and -0.152, the z-score [11] was -3.83 and -4.13 and the z-score [12] was -1.83 and -2.41. The z-score [13] was -4.65 and -4.73, the z-score [14] was -2.66 and -2.87 and the z-score [15] was -4.33 and -4.37. The z-score [16] was -1.51 and 1.37, the z-score [17] was 5.29 (inactive) and 4.16 (inactive) and the z-score [18] was -0.877 and -0.786. The z-score [19] was -2.27 and -1.98 and the z-score [20] was -6.11 (inactive).

For `C=C[C@H](OC)[C@@H](O)c1ccc(OCCO)cc1`, the z-score [1] was -0.389 (inactive) and 0.805 (inactive), the composite z-score [2] was -0.328 and -0.147 and the z-score [3] was 0.749 (inactive) and 0.142 (inactive). The z-score [4] was 0.305 (inactive) and 0.0012 (inactive), the z-score [5] was -0.442 (inactive) and -0.321 (inactive) and the z-score [6] was 0.0568 (inactive) and 0.352 (inactive). For the same compound, the z-score [7] was 0.136 and 0.135, the z-score [8] was 0.844 (inactive) and -0.354 (inactive) and the z-score [9] was -1.32 (inactive) and -0.339 (inactive). For the same compound, the z-score [10] was -0.372 and 0.317, the z-score [11] was -0.057 and 1.18 and the z-score [12] was -0.367 and 0.0113. The z-score [13] was -0.485 and 0.98, the z-score [14] was -0.457 and 1.61 and the z-score [15] was -0.179 and 0.542. For the same compound, the z-score [16] was -0.899 and 1.11, the z-score [17] was -0.433 (inactive) and -0.178 (inactive) and the z-score [18] was -0.0855 and -0.21. The z-score [19] was 0.412 and 1.06 and the z-score [20] was -0.555 (inactive) and -0.0644 (inactive).

With `CO[C@H]1COC(=O)[C@H](C)NC(=O)CC=C[C@@H](C)[C@H](OC)COC(=O)CC=C[C@@H]1C` the z-score [1] was 0.343 (inactive), the composite z-score [2] was -0.149 and the z-score [3] was -0.0029 (inactive). For the same compound, the z-score [4] was 0.147 (inactive), the z-score [5] was 0.597 (inactive) and the z-score [6] was -0.0165 (inactive). For the same compound, the z-score [7] was -0.248, the z-score [8] was 1.45 (inactive) and the z-score [9] was -1.65 (inactive). For the same compound, the z-score [10] was -0.796, the z-score [11] was 1.51 and the z-score [12] was 0.459. The z-score [13] was 0.235, the z-score [14] was 0.0144 and the z-score [15] was 0.417. The z-score [16] was 0.573, the z-score [17] was 0.156 (inactive) and the z-score [18] was 0.56. The z-score [19] was 1.04 and the z-score [20] was 0.74 (inactive).

For `CC(C)=NOC[C@@H](O)COCc1ccco1`, the z-score [1] was 0.534 (inactive), the composite z-score [2] was 0.843 and the z-score [3] was 0.159 (inactive). For the same compound, the z-score [4] was 0.365 (inactive), the z-score [5] was -0.0924 (inactive) and the z-score [6] was 0.0967 (inactive). For the same compound, the z-score [7] was 0.566, the z-score [8] was 0.0371 (inactive) and the z-score [9] was 0.0915 (inactive). For the same compound, the z-score [10] was 0.125, the z-score [11] was 0.991 and the z-score [12] was -0.611. For the same compound, the z-score [13] was 0.828, the z-score [14] was 0.191 and the z-score [15] was 0.313. The z-score [16] was -0.0938, the z-score [17] was 0.121 (inactive) and the z-score [18] was 0.602. For the same compound, the z-score [19] was -0.391 and the z-score [20] was -0.736 (inactive).

With `C=C[C@H](C)[C@H](O)c1ccc(O)c2ccccc12` the z-score [1] was 2.14 (inactive) and 2.25 (inactive), the composite z-score [2] was -0.31 and -0.201 and the z-score [3] was 0.656 (inactive) and 0.845 (inactive). For the same compound, the z-score [4] was -0.627 (inactive) and -0.531 (inactive), the z-score [5] was -0.984 (inactive) and -0.529 (inactive) and the z-score [6] was -0.408 (inactive) and -1.21 (inactive). The z-score [7] was 1.13 and 0.885, the z-score [8] was -5.4 (inactive) and -5.09 (inactive) and the z-score [9] was -0.841 (inactive) and -0.878 (inactive). For the same compound, the z-score [10] was 0.582 and 1.17, the z-score [11] was 0.0619 and 0.429 and the z-score [12] was 0.114 and -0.0793. For the same compound, the z-score [13] was -0.461 and 0.756, the z-score [14] was -2.53 and -2.69 and the z-score [15] was -0.233 and -0.17. For the same compound, the z-score [16] was -1.28 and -0.0285, the z-score [17] was -0.193 (inactive) and 1.11 (inactive) and the z-score [18] was -1.01 and 0.71. The z-score [19] was -1.76 and 0.307 and the z-score [20] was -0.52 (inactive) and -0.539 (inactive).

In the case of `COc1ccc(-c2ccc3c(n2)CCCN3CC(O)CN2CCCc3nc(-c4ccc(Br)cc4)ccc32)cc1` (stereo not given), the z-score [1] is reported as -0.018 (inactive) and 0.615 (inactive), the composite z-score [2] is reported as 0.684 and 0.209 and the z-score [3] is reported as 5.79 (inactive) and 1.91 (inactive). The z-score [4] was 1.07 (inactive) and 0.581 (inactive), the z-score [5] was 0.387 (inactive) and 0.0102 (inactive) and the z-score [6] was 0.322 (inactive) and 0.32 (inactive). For the same compound, the z-score [7] was -0.506 and -0.456, the z-score [8] was 0.181 (inactive) and 2.63 (inactive) and the z-score [9] was 0.169 (inactive) and 0.657 (inactive). The z-score [10] was -2.32 and -0.243, the z-score [11] was 0.261 and -0.331 and the z-score [12] was 0.163 and 0.196. For the same compound, the z-score [13] was -0.0242 and 0.0285, the z-score [14] was -2.63 and -0.767 and the z-score [15] was -0.393 and -0.48. The z-score [16] was 0.219 and -1.61, the z-score [17] was -0.136 (inactive) and -0.88 (inactive) and the z-score [18] was 0.553 and 0.817. The z-score [19] was 0.0404 and -0.331 and the z-score [20] was -0.23 (inactive) and 0.169 (inactive).

In the case of `C=CCN(C(=O)C1N(CCCCCCO)C(=O)C2C(C(=O)O)C3C=CC21O3)C(C)(C)C` (stereo not given), the z-score [1] is reported as -0.32 (inactive) and -0.471 (inactive), the composite z-score [2] is reported as -0.0573 and 0.0451 and the z-score [3] is reported as 0.203 (inactive) and 0.288 (inactive). For the same compound, the z-score [4] was 0.357 (inactive) and -0.387 (inactive), the z-score [5] was -0.395 (inactive) and -0.274 (inactive) and the z-score [6] was -0.28 (inactive) and -0.404 (inactive). The z-score [7] was 0.473 and -0.117, the z-score [8] was 0.93 (inactive) and 0.763 (inactive) and the z-score [9] was -0.0347 (inactive) and 0.143 (inactive). The z-score [10] was 0.588 and 1.41, the z-score [11] was 0.698 and -0.443 and the z-score [12] was -0.356 and -0.171. For the same compound, the z-score [13] was 0.159 and 0.187, the z-score [14] was 0.576 and 0.13 and the z-score [15] was -0.566 and -0.866. The z-score [16] was -0.872 and -0.997, the z-score [17] was -0.373 (inactive) and 0.302 (inactive) and the z-score [18] was 0.186 and 0.699. For the same compound, the z-score [19] was 1.29 and 0.193 and the z-score [20] was -0.0791 (inactive) and -0.385 (inactive).
